Laboratory results taken from paper PMC4336329 (PLoS ONE, 2015).
The campaign covered roughly 310,000 compounds. About 14,000 (4.5%) showed an effect of 50% or more. Effects have a minus sign here. The sample as a whole holds a higher share of strong results than the screen did.

What follows are compounds tested against human ether-à-go-go-related gene (hERG) potassium channel (human, UniProt Q12809) (assay: primary screen, population patch clamp on CHO cells stably expressing hERG; higher = less effect of the substance).
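Note: peak tail current of the secondary pulse compared with the same well before compound.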

Chain of human ether-à-go-go-related gene (hERG) potassium channel (Q12809 whole entry, looked up): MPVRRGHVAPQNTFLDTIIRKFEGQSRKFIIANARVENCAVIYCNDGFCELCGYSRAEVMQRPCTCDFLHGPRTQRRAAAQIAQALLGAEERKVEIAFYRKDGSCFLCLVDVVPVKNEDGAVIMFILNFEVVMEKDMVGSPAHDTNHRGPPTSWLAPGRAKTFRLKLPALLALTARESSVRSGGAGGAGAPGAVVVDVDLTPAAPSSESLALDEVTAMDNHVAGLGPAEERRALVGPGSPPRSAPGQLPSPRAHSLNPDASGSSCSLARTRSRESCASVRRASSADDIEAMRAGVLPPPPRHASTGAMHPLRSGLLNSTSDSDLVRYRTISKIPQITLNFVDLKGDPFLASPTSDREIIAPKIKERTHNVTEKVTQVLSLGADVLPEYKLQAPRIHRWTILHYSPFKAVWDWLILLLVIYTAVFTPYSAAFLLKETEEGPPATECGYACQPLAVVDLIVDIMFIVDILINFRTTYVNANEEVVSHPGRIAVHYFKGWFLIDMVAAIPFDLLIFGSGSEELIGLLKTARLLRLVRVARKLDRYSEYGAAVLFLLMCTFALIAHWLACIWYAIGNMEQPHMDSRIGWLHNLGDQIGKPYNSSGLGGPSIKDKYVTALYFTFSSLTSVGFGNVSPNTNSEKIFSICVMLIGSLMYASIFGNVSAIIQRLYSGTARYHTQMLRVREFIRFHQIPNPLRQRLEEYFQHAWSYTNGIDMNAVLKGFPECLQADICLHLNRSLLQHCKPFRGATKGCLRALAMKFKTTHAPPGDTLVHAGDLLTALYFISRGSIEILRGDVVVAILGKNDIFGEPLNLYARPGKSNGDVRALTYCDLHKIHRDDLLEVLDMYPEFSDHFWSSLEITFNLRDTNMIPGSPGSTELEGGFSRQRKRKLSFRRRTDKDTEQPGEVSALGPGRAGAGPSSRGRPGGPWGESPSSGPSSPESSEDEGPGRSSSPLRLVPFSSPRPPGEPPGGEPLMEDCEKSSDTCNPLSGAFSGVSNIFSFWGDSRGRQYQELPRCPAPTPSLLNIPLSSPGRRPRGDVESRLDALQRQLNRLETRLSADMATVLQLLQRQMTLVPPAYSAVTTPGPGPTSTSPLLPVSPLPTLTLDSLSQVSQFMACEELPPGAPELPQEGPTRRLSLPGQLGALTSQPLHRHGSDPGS

| SMILES | hERG current change (%, negative = inhibition) at 10uM |
| --- | --- |
| Cc1nc(Br)c(Br)c(C)c1Br | 14.4% |
| COc1cc(CN(CCN(C)C)Cc2ccccc2)ccc1OCc1ccccc1.O=C(O)C(=O)O | -31% |
| Cc1cc(NC(=O)c2cccc3c2C(=O)N(C2CCCCC2)C3)ccc1Br | 13% |
| Cc1cc(=O)oc2cc(OCC(=O)N3CCN(c4ccccc4)CC3)ccc12 | -36.6% |
| O=C(Cc1cccs1)N/N=C/c1ccccn1 | -7.62% |
| Cc1ccc(CNc2nc3ccccc3n3cnnc23)cc1 | -6.53% |
| Cc1cc(C)c(NC(=O)CSc2nnc(-c3ccncc3)n2Cc2ccco2)c(C)c1 | -31.6% |
| COc1ccc(C(=O)Nc2ccnn2C2CCN(Cc3ccccn3)CC2)cc1 | 5.54% |
| COC(C(=O)Nc1ccnn1C1CCN(Cc2cnn(C(C)C)c2)CC1)c1ccccc1 (stereo not shown) | -2.06% |
| OC1(c2cccs2)CN(c2ccccc2)C2=[N+]1CCCC2.[Br-] (stereo not shown) | 4.63% |
| O=C(c1ccccc1)N1CCN(c2ccc([N+](=O)[O-])c(NCc3cccnc3)c2)CC1 | -69.7% |
| Cc1ccc(C(=O)CN(C(=O)c2ccc(Cl)cc2)N2C(=O)CCC2=O)cc1 | -50.7% |
| Cc1cc(NC(=O)C(C)SCC(=O)N(C)CC(=O)Nc2ccc(F)cc2)no1 (stereo not shown) | 7.59% |
| Cc1cc(C)c(S(=O)(=O)/N=C2/C=C(Sc3ncn[nH]3)C(=O)c3ccccc32)cc1C | 18.2% |
| Cn1c(SCC(=O)Nc2ccc3c(c2)OCCO3)nnc1-c1ccco1 | 8.89% |
| CSc1cccc(CN2CCN(CCc3ccccc3)C(CCO)C2)c1 (stereo not shown) | -80.4% |
| CN1CCN(C(=O)c2cn(-c3ccccc3)nc2-c2cccnc2)CC1 | -18.4% |
| CC(O)c1nc2ccccc2n1Cc1ccc([N+](=O)[O-])cc1 (stereo not shown) | -73.4% |
| Cc1ccc(NS(=O)(=O)c2ccc(-c3cnc(C4CC4)o3)cc2)c(C)c1 | 2.08% |
| COc1ccc(-c2nc(-c3ccncc3)no2)cc1 | 10.5% |
| COc1ccc(S(=O)(=O)Nc2ccc3c(c2)OCO3)cc1OC | 21.7% |
| Cc1cccc(C(=O)N[C@@H](C)C(=O)N2CCN(c3ncccn3)CC2)c1 | -3.21% |

| SMILES | hERG current change (%, negative = inhibition) at 10uM |
| --- | --- |
| CCCCCn1c(=O)[nH]c2cc(C(=O)Nc3ccc(OC)cc3)ccc2c1=O | 14.9% |
| CCOc1ccc(C(=O)CN2CCN(S(=O)(=O)c3ccc(OC)cc3)CC2)cc1 | -61.7% |
| COc1ccc(NC(=O)c2ccccc2CC[N+](=O)[O-])cc1 | 9.51% |
| CCn1c2ccccc2c2cnc(N=CN(C)C)c(C#N)c21 | -24% |
| COCC1CCCN(Cc2cn[nH]c2-c2cc3ccccc3o2)C1 (stereo not shown) | -47.5% |
| NC(=O)c1cn(C2CCCCC2)c2ccccc2c1=O | -65.2% |
| Cc1cc(OCCCC(=O)NCCN2C(=O)S/C(=C\c3cccnc3)C2=O)ccc1Cl | -6.35% |
| COc1ccc(OCC(=O)N2CCc3c([nH]c4ccccc34)C2c2ccccn2)cc1 (stereo not shown) | 21.4% |
| N#CCC(=O)N/N=C/c1ccc(OCc2ccccc2)cc1 | 11.3% |
| COc1ccc(C(C)(C)C)cc1NC(=O)c1cccc(S(=O)(=O)N2CCN(C(C)=O)CC2)c1 | 11.5% |
| Cc1[nH]c2ccc(C(=O)N3CCN(C)CC3)cc2c1C | 30.8% |
| NNC(=O)CN1C(c2ccccc2)=Nc2ccc(Br)cc2C1c1ccccc1 (stereo not shown) | -20% |
| O=C(Nc1nccs1)C1CCN(S(=O)(=O)c2ccc(F)cc2)CC1 | 2.1% |
| Oc1c(C(c2ccco2)N2CCC3(CC2)OCCO3)sc2ncnn12 (stereo not shown) | 1.38% |
| CCN1C(=C(C#N)C#N)C=Cc2ccccc21 | 15.8% |
| CCCCS(=O)(=O)N1CCC(C(=O)Oc2ccccc2OC)CC1 | -9.14% |
| COc1ccc(CCN(C)C2CCCN(C(=O)CCC(F)(F)F)C2)cc1OC (stereo not shown) | -52% |
| Cc1ccc2[nH]c(O)c(N=NC(=O)CCc3ccccc3)c2c1Br | 10.5% |
| CC(COc1ccccc1)N1CCC(CO)(Cc2ccccc2)CC1 (stereo not shown) | -50.6% |
| O=C(NCc1cccnc1)C1CCN(C(=O)c2ccc(Cl)cc2Cl)CC1 | -10.8% |
| CCOC(=O)c1sc(=S)n(C)c1NC(=O)c1ccc(OC)cc1 | 17.4% |
| Cc1cccc(Nc2nnc(SCC(=O)Nc3cccc(S(=O)(=O)N4CCCCC4)c3)s2)c1 | 3.37% |

| SMILES | hERG current change (%, negative = inhibition) at 10uM |
| --- | --- |
| Cc1cc(C)c(C(=O)N2CCCC(CNC(=O)C3(c4ccc(Cl)cc4)CC3)C2)c(=O)[nH]1 (stereo not shown) | 6.58% |
| O=[N+]([O-])c1ccc(N2CCN(S(=O)(=O)c3ccc(Cl)c(Cl)c3)CC2)cc1NCCN1CCOCC1 | 3.04% |
| COc1ccc(OCCN2CCN(C(=O)c3ccc(OC)c(OC)c3)CC2)cc1 | -58.8% |
| CCOC(=O)c1sc(NC(=O)CN2CCN(c3ccc(OC)cc3)CC2)nc1C | -20.6% |
| O=C(Nc1nc(-c2ccc(Cl)cc2Cl)cs1)c1ccc(OCC2CCCO2)cc1 (stereo not shown) | 6.82% |
| O=C(N[C@H]1CCC(=O)N(CCSc2ccc(Br)cc2)CC1)OCc1ccccc1 | -29.2% |
| CCn1cc(C(=O)O)c(=O)c2cc(F)c(N3CCN(C(=S)NC(=O)c4cccc(F)c4)CC3)cc21 | 5.44% |
| CCn1c(=O)c(C(=O)CN2CCN(S(=O)(=O)c3ccccc3)CC2)c(N)n(Cc2ccccc2)c1=O | -14.6% |
| COc1cccc(-c2cc(C(F)(F)F)nc(NCc3ccco3)n2)c1 | 18.8% |
| Cc1ccc(Nc2nnc(-c3ccncc3)s2)c(Br)c1 | -59.3% |
| O=C(N/N=C/c1ccco1)c1ccccc1OCc1ccccc1Cl | -82.8% |
| O=C(NCC(c1ccco1)N1CCc2ccccc21)c1ccccc1 (stereo not shown) | -3.78% |
| Cc1c(-c2cccc(NC(=O)c3ccco3)c2)nc2ncccn12 | -13.3% |
| COc1ccc(-c2cc(C)no2)cc1S(=O)(=O)NCCCN1CCCCCC1 | -17.4% |
| COc1ccc(OC)c(NC(=O)Nc2nnc(N3CCC(C)CC3)s2)c1 | 5.07% |
| COC(=O)CN1C(=O)[C@H]2[C@@H](c3ccc(C)o3)N3C(=O)CN(CCO)C(=O)[C@@]3(C)[C@H]2C1=O | -2.13% |
| O=C(Nc1ccc(F)cc1F)N1CCCN(c2ccc([N+](=O)[O-])cn2)CC1 | -50.2% |
| Cc1ccc(-n2c(SCC(=O)NCc3ccco3)nc3c(sc4ccccc43)c2=O)cc1 | 14.8% |
| Cc1c(N2CCCC2)cc2c(c1NC(=O)c1ccccc1Cl)C(C)(C)CC2(C)C | -25.6% |
| COc1ncnc2c1sc1nc(-c3ccccc3)c3c(c12)CCCC3 | 15.6% |
| O=C(COC(=O)c1ncc(Cl)c(Cl)c1Cl)NC(=O)c1ccccc1 | 14.9% |
| Cc1ccc2[nH]c3nc(SCCN4CCOCC4)nnc3c2c1 | 8.91% |

| SMILES | hERG current change (%, negative = inhibition) at 10uM |
| --- | --- |
| O=C(CSc1nc2c(sc3ccccc32)c(=O)n1CCCN1CCCC1)NCc1ccccc1 | -80.8% |
| Brc1ccc(C2Nc3cccc4cccc(c34)N2)s1 | 7.9% |
| Cc1ccc(S(=O)(=O)N(C)C)cc1NC(=O)COC(=O)Cc1ccsc1 | -79% |
| Fc1ccc(NC(=S)NCCc2ccccn2)cc1 | 7.88% |
| O=C(NCCCC1CCCC1)C1CCC(=O)N(Cc2cccc(F)c2)C1 (stereo not shown) | -15.2% |
| O=C(COC(=O)CCSc1ccccc1)NCc1ccccc1Cl | 22.4% |
| CCOc1ccc(-n2c(-c3ccc(OC)cc3)c[n+]3c2CCCCC3)cc1.[Br-] | -76% |
| CCOc1ccc(CN2CCN(C3CCSCC3)CC2CCO)cc1 (stereo not shown) | -74.3% |
| Fc1ccc(Nc2nnns2)cc1 | 18.2% |
| COc1ccc(C(=O)Nc2ccc(C(=O)NCCc3ccc(OC)c(OC)c3)cc2)cc1 | 30.5% |
| O=C(CCc1nnc2n(Cc3ccc(F)cc3)c(=O)c3ccccc3n12)NCCN1CCOCC1 | -20.3% |
| CC(NCC(O)COCCC12CC3CC(CC(C3)C1)C2)c1ccccc1.Cl (stereo not shown) | -53.8% |
| Cc1ccc(OCC(=O)N2CCN(S(=O)(=O)c3ccc(Cl)cc3)CC2)c([N+](=O)[O-])n1 | -48.8% |
| CCOC(=O)c1c(CN(C)C)oc2cc(CN(C)C)c(O)c(CSc3ccccc3)c12.Cl | -19.3% |
| CC(=O)c1nn(-c2ccccc2)cc1C(=O)c1ccc(C)cc1 | 3.72% |
| CN(C)CCN(C(=O)C1=COCCO1)c1nc2ccc(Cl)cc2s1.Cl | -73.1% |
| COc1ccccc1N1CCN(CCCNc2c(C)c(=O)n(C)c(=O)n2C)CC1 | -5.42% |
| OCCN(Cc1ccccc1)Cc1ccc(C(F)(F)F)cc1 | -3.33% |
| Cc1cc(=O)n2nc(N3CCC(C(=O)NCc4ccccc4)CC3)sc2n1 | -3.68% |
